Data published in article PMC12820563, “FoxP3 forms a head-to-head dimer in vivo and stabilizes its multimerization on adjacent microsatellites”.
The full ranking holds about 16,000 sequences; the median of “rpm ratio (pull-down/input)” is about 0.5, and the highest 2% start at about 5.5. The sample as a whole holds a higher share of the highest values than the screen did.

Biological target: T1, MBP-FoxP3dN (Mus musculus, UniProt Q99JB6 188-423)
T1 sequence: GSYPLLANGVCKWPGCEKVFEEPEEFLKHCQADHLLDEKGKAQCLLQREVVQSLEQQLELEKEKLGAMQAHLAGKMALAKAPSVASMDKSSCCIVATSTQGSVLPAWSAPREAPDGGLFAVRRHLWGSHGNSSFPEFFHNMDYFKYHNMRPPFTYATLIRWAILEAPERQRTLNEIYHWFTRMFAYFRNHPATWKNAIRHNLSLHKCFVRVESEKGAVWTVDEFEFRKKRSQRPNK
Assay: PD-seq (MBP pull-down with sequencing); 20 mM Tris-HCl pH 7.5, 100 mM NaCl, 1.5 mM MgCl2, 0.4 uM protein, 0.1 uM dsDNA library, 30 min, room temperature, amylose pull-down; high values mean tight binding
Settings: protein: recombinant; tags: His6-MBP; chain copies: 2; dsDNA, one strand shown
How it was run: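 Binding is the reads-per-million enrichment of pull-down relative to input, pooled across replicates. For this, 0.4 µM His6-MBP-tagged mouse FoxP3 or FoxP1 fragment lacking the N-terminus, made in E. coli, was incubated with 0.1 µM Klenow-filled double-stranded degenerate DNA library for 30 min at room temperature in Tris pH 7.5 buffer with NaCl and MgCl2. Complexes bound to amylose resin were washed three times before proteinase K released the DNA for PCR barcoding and Illumina sequencing.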

Sequence | binding signal
GATGATTGTTCTCCCAGCTGATGAATTGGACGACTCGAGTAAACAAATTTTCCTAATCTTTCTGTTCAAGCGCCATCTAC | 0.259 RPM ratio (pull-down/input)
GATGATTGTTCTCCCAGCTGATGAATTTGTGTGCTCGAGTAAACAAATTTTCCTAATCTTTCTGTTCAAGCGCCATCTAC | 5.67 RPM ratio (pull-down/input)
GATGATTGTTCTCCCAGCTGATGAATTCGTATGCTCGAGTAAACAAATTTTCCTAATCTTTCTGTTCAAGCGCCATCTAC | 2.01 RPM ratio (pull-down/input)
GATGATTGTTCTCCCAGCTGATGAATTAAGTAATTCGAGTAAACAAATTTTCCTAATCTTTCTGTTCAAGCGCCATCTAC | 1.05 RPM ratio (pull-down/input)
GATGATTGTTCTCCCAGCTGATGAATTTTATTTTTCGAGTAAACAAATTTTCCTAATCTTTCTGTTCAAGCGCCATCTAC | 4.17 RPM ratio (pull-down/input)
GATGATTGTTCTCCCAGCTGATGAATTCCTTTTATCGAGTAAACAAATTTTCCTAATCTTTCTGTTCAAGCGCCATCTAC | 0.345 RPM ratio (pull-down/input)
GATGATTGTTCTCCCAGCTGATGAATTAGGTAGTTCGAGTAAACAAATTTTCCTAATCTTTCTGTTCAAGCGCCATCTAC | 0.919 RPM ratio (pull-down/input)
GATGATTGTTCTCCCAGCTGATGAATTATGACACTCGAGTAAACAAATTTTCCTAATCTTTCTGTTCAAGCGCCATCTAC | 2.61 RPM ratio (pull-down/input)
GATGATTGTTCTCCCAGCTGATGAATTTCCGTTATCGAGTAAACAAATTTTCCTAATCTTTCTGTTCAAGCGCCATCTAC | 0.615 RPM ratio (pull-down/input)
GATGATTGTTCTCCCAGCTGATGAATTGTATAACTCGAGTAAACAAATTTTCCTAATCTTTCTGTTCAAGCGCCATCTAC | 0.812 RPM ratio (pull-down/input)
GATGATTGTTCTCCCAGCTGATGAATTTTTGCTTTCGAGTAAACAAATTTTCCTAATCTTTCTGTTCAAGCGCCATCTAC | 0.978 RPM ratio (pull-down/input)
GATGATTGTTCTCCCAGCTGATGAATTGTTATATTCGAGTAAACAAATTTTCCTAATCTTTCTGTTCAAGCGCCATCTAC | 1.27 RPM ratio (pull-down/input)
GATGATTGTTCTCCCAGCTGATGAATTACGCATGTCGAGTAAACAAATTTTCCTAATCTTTCTGTTCAAGCGCCATCTAC | 6.15 RPM ratio (pull-down/input)
GATGATTGTTCTCCCAGCTGATGAATTGTTTTGGTCGAGTAAACAAATTTTCCTAATCTTTCTGTTCAAGCGCCATCTAC | 3.65 RPM ratio (pull-down/input)
GATGATTGTTCTCCCAGCTGATGAATTCGCTGCATCGAGTAAACAAATTTTCCTAATCTTTCTGTTCAAGCGCCATCTAC | 1.02 RPM ratio (pull-down/input)
GATGATTGTTCTCCCAGCTGATGAATTGTTTTTGTCGAGTAAACAAATTTTCCTAATCTTTCTGTTCAAGCGCCATCTAC | 4.16 RPM ratio (pull-down/input)

Sequence | binding signal
GATGATTGTTCTCCCAGCTGATGAATTCTTCGACTCGAGTAAACAAATTTTCCTAATCTTTCTGTTCAAGCGCCATCTAC | 0.239 RPM ratio (pull-down/input)
GATGATTGTTCTCCCAGCTGATGAATTTCTCGTCTCGAGTAAACAAATTTTCCTAATCTTTCTGTTCAAGCGCCATCTAC | 0.277 RPM ratio (pull-down/input)
GATGATTGTTCTCCCAGCTGATGAATTCGCATTATCGAGTAAACAAATTTTCCTAATCTTTCTGTTCAAGCGCCATCTAC | 3.53 RPM ratio (pull-down/input)
GATGATTGTTCTCCCAGCTGATGAATTGTTTACATCGAGTAAACAAATTTTCCTAATCTTTCTGTTCAAGCGCCATCTAC | 8.09 RPM ratio (pull-down/input)
GATGATTGTTCTCCCAGCTGATGAATTATGTATGTCGAGTAAACAAATTTTCCTAATCTTTCTGTTCAAGCGCCATCTAC | 4.99 RPM ratio (pull-down/input)
GATGATTGTTCTCCCAGCTGATGAATTTGAGTTATCGAGTAAACAAATTTTCCTAATCTTTCTGTTCAAGCGCCATCTAC | 0.953 RPM ratio (pull-down/input)
GATGATTGTTCTCCCAGCTGATGAATTGCGCCTTTCGAGTAAACAAATTTTCCTAATCTTTCTGTTCAAGCGCCATCTAC | 6.82 RPM ratio (pull-down/input)
GATGATTGTTCTCCCAGCTGATGAATTAACGGATTCGAGTAAACAAATTTTCCTAATCTTTCTGTTCAAGCGCCATCTAC | 0.29 RPM ratio (pull-down/input)
GATGATTGTTCTCCCAGCTGATGAATTTAAACGCTCGAGTAAACAAATTTTCCTAATCTTTCTGTTCAAGCGCCATCTAC | 0.381 RPM ratio (pull-down/input)
GATGATTGTTCTCCCAGCTGATGAATTCTGCAGCTCGAGTAAACAAATTTTCCTAATCTTTCTGTTCAAGCGCCATCTAC | 2.66 RPM ratio (pull-down/input)
GATGATTGTTCTCCCAGCTGATGAATTAGAATGTTCGAGTAAACAAATTTTCCTAATCTTTCTGTTCAAGCGCCATCTAC | 0.671 RPM ratio (pull-down/input)
GATGATTGTTCTCCCAGCTGATGAATTCACTGTATCGAGTAAACAAATTTTCCTAATCTTTCTGTTCAAGCGCCATCTAC | 0.627 RPM ratio (pull-down/input)
GATGATTGTTCTCCCAGCTGATGAATTGGTTTATTCGAGTAAACAAATTTTCCTAATCTTTCTGTTCAAGCGCCATCTAC | 4.04 RPM ratio (pull-down/input)
GATGATTGTTCTCCCAGCTGATGAATTGCGCCACTCGAGTAAACAAATTTTCCTAATCTTTCTGTTCAAGCGCCATCTAC | 7.19 RPM ratio (pull-down/input)
GATGATTGTTCTCCCAGCTGATGAATTTGGGTGGTCGAGTAAACAAATTTTCCTAATCTTTCTGTTCAAGCGCCATCTAC | 0.682 RPM ratio (pull-down/input)
